# ChEMBL document CHEMBL3988442, “University of Dundee, Small-Polar-MMV Screening Library” (2021)
# About 13,000 (27%) of roughly 48,000 compounds showed an effect of 50% or more. The list shows a part of the results.
# Test system: Wolbachia pipientis
# Experiment: Anti-Wolbachia Cell-Based Screen
# Type: functional
# Design: scale not given: in the data most compounds retested in dose-response had high values
# Conditions: 5 µM
row,SMILES,Percent Effect
1,CN(CC(=O)N1CCCCC1c1nccs1)C1CC1 (stereo not drawn),114.2%
2,CNC(=O)Cc1ccc(-n2ccnc2-c2cccc(C(=O)O)c2)cc1,-25.18%
3,NC(=O)CCn1ccc(NCc2cc(F)ccc2Br)n1,-14.37%
4,O=C(O)CC(O)(CC(=O)O)C(=O)O.c1cnc2[nH]nc(C3CCN(Cc4ccsc4)CC3)c2c1,113.3%
5,O=C(c1cccs1)N1CCC2(CC1)CC(Oc1ccccc1)CO2 (stereo not drawn),6.178%
6,O=C(c1ccc2c(c1)OCO2)N1CCCC(n2cccn2)C1 (stereo not drawn),4.266%
7,CCNC(=O)NCC(CC)(OC)c1ccccc1 (stereo not drawn),2.354%
8,CCN(CC1CC1)C(=O)NCc1nnc2n1CCC2,96.27%
9,CC(NC(=O)C1CCCC1)c1nncn1C(C)C (stereo not drawn),0%
10,CC(C)CNC(=O)c1cc(Br)c2c(c1)OCCO2,-6.005%
11,CCN(C)S(=O)(=O)N1CCCC(c2nc(-c3ccccc3)c[nH]2)C1 (stereo not drawn),-1.843%
12,O=C(c1ccoc1)N1CC[C@@H]2[C@@H](CC1)OCCN2c1cccnc1,-2.409%
13,CCN(CC1CCCO1)C(=O)Nc1cc(C(=O)OC)ccc1F (stereo not drawn),-7.432%
14,COc1ccc(NC(=O)C2CC2)cc1OCc1cccnc1,-2.646%
15,CNC(=O)NCC1CCC2(CCN(c3ncccn3)CC2)CO1 (stereo not drawn),88.92%
16,CCN1CCn2c(C)cnc2C12CCN(C(=O)c1cscn1)CC2.O=C(O)C(F)(F)F.O=C(O)C(F)(F)F,113.9%
17,CCc1noc(C(C)N2CCN(c3ncnc4sccc34)CC2)n1 (stereo not drawn),-87.61%
18,O=C(Nc1ccccc1OC1CCOC1)c1[nH]nc2c1CCCC2 (stereo not drawn),13.6%
19,c1cncc(CN(Cc2ccsc2)Cc2ccc(C3CCCCO3)o2)c1 (stereo not drawn),-4.94%
20,O=S(=O)(c1ccc2c(c1)CCC2)N1CCCC(Cn2cncn2)C1 (stereo not drawn),1.903%
21,Cn1cc(CN2CCc3ncn(C)c3C2COCc2ccccc2)cn1 (stereo not drawn),0.114%
22,CNC(=O)c1ccc(C2CN(C(=O)COC)CCO2)nc1 (stereo not drawn),-5.036%
23,O=C(NCCCO)Nc1cccc(C[S+]([O-])c2ccccc2)c1 (stereo not drawn),2.569%
24,CCOc1c(Br)cc(/C=C/c2ncc(C(=O)O)s2)cc1OC,109.6%
25,CN1CCOCC2(CCN(Cc3ccc[nH]3)CC2)C1.O=C(O)C(F)(F)F.O=C(O)C(F)(F)F,-3.282%
26,OCCn1ncc2c1CN(CC1CCOc3ccccc3C1)C2 (stereo not drawn),4.778%
27,CC(O)C1CCN(Cc2cnc3c(-c4ccccc4)cnn3c2)CC1 (stereo not drawn),2.9%
28,Cc1cn2c(n1)CCC(NC(=O)c1nc(C)ncc1Cl)C2 (stereo not drawn),-6.875%
